Test results from the supplement of paper PMC10849652.
About 7,900 targets were measured; listed, in parts, are those with a hit and a random draw of the rest. About 0.6% of all pairs of compound and target were hits. Unmarked numbers belong to inactive results.

How the values were obtained:
Assay in all cases: log2 fold change, soluble protein after heating vs DMSO (PISA); higher = thermal stabilisation; K562 cells, 10 uM, 30 min; active = over 0.2 and 3.5 SD of the protein, either way, in both replicates (recomputed)
[1] = compound: NC(=O)Nc1cc(-c2cccc(F)c2)sc1C(=O)N[C@H]1CCCNC1
Method in brief: (§1)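 Thermal stability values are relative to control samples and come from duplicates. They are expressed as log2 fold changes. For measurement, K562 cells (2×10^6 cells/mL) received 10 μM compound for 30 min, and aliquots were heated for 3 min over 48°C-58°C, pooled, and extracted at 4°C in PBS with 0.5% NP-40. Soluble protein, the supernatant after 21,000xg for 90 min, was quantified by TMTpro 16plex LC-MS/MS with equalised channel sums.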

[2] = compound: NC(=O)c1cnc(N[C@@H]2CCCC[C@@H]2N)nc1Nc1cccc(-n2nccn2)c1
Method in brief: as §1

[3] = compound: NC1(c2ccc(-c3nc4ccn5c(=O)[nH]nc5c4cc3-c3ccccc3)cc2)CCC1
Method in brief: as §1

[4] = compound: NCC(=O)Nc1ccc(-n2nc(C(F)(F)F)cc2-c2ccc3c(ccc4ccccc43)c2)cc1
Method in brief: as §1

entinostat = compound: Nc1ccccc1NC(=O)c1ccc(CNC(=O)OCc2cccnc2)cc1 [entinostat]
Method in brief: as §1

vorinostat = compound: O=C(CCCCCCC(=O)Nc1ccccc1)NO [vorinostat]
Method in brief: as §1

citarinostat = compound: O=C(CCCCCCNC(=O)c1cnc(N(c2ccccc2)c2ccccc2Cl)nc1)NO [citarinostat]
Method in brief: as §1

silmitasertib = compound: O=C(O)c1ccc2c(c1)nc(Nc1cccc(Cl)c1)c1ccncc12 [silmitasertib]
Method in brief: as §1

[5] = compound: O=C1NC(=O)C(c2cnc3ccccn23)=C1c1cn2c3c(cc(F)cc13)CN(C(=O)N1CCCCC1)CC2
Method in brief: as §1

[6] = compound: c1cc(OCCN2CCCCC2)cc(-c2n[nH]c3ccc(-c4nnc[nH]4)cc23)c1
Method in brief: as §1

Sequence of UniProt Q14139 (Q14139 whole entry, looked up): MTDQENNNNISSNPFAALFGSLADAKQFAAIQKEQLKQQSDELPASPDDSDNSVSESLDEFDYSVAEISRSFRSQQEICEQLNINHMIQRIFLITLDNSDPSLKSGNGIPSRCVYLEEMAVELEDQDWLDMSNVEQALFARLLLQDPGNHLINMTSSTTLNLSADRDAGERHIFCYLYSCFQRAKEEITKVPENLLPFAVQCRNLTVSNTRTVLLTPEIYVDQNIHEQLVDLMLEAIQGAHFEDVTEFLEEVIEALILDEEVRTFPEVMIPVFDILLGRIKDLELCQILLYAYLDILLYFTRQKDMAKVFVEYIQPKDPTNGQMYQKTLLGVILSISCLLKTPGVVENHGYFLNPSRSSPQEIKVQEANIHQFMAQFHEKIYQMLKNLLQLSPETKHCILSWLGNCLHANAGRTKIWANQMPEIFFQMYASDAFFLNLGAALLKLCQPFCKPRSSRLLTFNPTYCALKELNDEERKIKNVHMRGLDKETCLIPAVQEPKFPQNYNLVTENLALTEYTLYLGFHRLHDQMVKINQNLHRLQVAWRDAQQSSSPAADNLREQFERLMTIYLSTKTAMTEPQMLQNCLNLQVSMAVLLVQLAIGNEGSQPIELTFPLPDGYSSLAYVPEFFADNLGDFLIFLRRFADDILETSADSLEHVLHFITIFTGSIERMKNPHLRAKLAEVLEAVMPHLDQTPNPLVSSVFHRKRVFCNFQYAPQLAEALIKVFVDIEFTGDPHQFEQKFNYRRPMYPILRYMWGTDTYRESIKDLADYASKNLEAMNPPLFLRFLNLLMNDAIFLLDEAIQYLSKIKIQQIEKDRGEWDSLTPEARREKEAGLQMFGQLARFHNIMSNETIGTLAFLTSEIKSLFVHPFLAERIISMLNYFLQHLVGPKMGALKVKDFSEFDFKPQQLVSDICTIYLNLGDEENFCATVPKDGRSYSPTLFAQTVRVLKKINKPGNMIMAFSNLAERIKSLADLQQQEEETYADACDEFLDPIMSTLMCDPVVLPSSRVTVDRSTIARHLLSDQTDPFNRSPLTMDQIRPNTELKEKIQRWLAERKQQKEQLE
Sequence of UniProt A5PLN9 (A5PLN9 whole entry, looked up): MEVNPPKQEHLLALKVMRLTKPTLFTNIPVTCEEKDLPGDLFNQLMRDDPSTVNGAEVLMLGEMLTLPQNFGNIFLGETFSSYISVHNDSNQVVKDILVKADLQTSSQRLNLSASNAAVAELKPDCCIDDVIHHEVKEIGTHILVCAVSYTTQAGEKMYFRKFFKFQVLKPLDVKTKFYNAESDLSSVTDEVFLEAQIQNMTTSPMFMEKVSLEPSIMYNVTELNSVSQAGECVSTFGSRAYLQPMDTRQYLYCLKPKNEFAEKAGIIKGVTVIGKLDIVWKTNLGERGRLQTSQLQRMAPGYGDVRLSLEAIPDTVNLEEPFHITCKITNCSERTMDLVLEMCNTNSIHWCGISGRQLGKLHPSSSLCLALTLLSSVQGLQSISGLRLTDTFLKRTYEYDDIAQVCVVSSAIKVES
Sequence of UniProt A6NHL2 (A6NHL2 whole entry, looked up): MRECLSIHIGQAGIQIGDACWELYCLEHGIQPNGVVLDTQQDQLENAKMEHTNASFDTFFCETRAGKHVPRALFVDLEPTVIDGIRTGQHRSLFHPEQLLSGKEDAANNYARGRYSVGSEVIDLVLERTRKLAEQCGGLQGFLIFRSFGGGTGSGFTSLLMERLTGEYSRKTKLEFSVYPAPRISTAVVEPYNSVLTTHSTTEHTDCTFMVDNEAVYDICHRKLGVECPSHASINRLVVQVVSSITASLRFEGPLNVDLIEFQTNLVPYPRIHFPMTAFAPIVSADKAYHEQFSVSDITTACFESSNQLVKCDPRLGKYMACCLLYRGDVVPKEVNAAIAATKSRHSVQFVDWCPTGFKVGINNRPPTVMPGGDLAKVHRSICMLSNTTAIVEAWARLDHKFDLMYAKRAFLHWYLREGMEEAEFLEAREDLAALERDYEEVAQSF
Sequence of UniProt Q15629 (Q15629 whole entry, looked up): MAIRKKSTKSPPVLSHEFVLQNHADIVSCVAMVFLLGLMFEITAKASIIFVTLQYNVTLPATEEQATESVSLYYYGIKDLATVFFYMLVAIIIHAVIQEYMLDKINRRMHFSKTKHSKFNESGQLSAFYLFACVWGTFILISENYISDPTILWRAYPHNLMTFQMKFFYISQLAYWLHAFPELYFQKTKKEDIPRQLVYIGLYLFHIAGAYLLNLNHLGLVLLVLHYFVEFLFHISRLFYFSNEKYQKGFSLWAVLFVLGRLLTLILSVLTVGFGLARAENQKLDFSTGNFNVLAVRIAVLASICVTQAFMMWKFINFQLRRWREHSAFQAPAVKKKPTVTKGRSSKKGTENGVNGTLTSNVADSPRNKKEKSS
Sequence of UniProt Q9NVA4 (Q9NVA4 whole entry, looked up): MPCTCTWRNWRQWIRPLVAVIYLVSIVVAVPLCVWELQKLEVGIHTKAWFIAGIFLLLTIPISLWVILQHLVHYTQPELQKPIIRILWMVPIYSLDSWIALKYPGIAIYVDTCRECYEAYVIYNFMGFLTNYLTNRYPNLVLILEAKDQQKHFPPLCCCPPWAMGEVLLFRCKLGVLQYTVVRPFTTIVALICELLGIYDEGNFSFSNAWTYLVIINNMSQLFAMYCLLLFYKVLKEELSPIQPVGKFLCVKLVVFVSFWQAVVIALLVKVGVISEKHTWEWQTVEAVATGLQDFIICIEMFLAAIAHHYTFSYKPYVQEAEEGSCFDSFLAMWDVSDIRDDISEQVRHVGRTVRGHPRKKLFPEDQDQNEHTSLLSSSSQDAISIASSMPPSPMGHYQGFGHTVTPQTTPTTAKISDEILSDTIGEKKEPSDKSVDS
Sequence of UniProt Q5U3C3 (Q5U3C3 whole entry, looked up): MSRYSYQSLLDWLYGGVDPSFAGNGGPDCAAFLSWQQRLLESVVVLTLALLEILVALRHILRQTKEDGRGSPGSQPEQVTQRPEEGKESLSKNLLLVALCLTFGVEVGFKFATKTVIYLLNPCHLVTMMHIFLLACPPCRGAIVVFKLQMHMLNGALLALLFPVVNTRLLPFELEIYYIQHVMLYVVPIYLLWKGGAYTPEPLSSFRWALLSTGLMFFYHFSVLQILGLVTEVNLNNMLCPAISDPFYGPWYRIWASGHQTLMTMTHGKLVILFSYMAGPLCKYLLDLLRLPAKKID
Sequence of UniProt O94874 (O94874 whole entry, looked up): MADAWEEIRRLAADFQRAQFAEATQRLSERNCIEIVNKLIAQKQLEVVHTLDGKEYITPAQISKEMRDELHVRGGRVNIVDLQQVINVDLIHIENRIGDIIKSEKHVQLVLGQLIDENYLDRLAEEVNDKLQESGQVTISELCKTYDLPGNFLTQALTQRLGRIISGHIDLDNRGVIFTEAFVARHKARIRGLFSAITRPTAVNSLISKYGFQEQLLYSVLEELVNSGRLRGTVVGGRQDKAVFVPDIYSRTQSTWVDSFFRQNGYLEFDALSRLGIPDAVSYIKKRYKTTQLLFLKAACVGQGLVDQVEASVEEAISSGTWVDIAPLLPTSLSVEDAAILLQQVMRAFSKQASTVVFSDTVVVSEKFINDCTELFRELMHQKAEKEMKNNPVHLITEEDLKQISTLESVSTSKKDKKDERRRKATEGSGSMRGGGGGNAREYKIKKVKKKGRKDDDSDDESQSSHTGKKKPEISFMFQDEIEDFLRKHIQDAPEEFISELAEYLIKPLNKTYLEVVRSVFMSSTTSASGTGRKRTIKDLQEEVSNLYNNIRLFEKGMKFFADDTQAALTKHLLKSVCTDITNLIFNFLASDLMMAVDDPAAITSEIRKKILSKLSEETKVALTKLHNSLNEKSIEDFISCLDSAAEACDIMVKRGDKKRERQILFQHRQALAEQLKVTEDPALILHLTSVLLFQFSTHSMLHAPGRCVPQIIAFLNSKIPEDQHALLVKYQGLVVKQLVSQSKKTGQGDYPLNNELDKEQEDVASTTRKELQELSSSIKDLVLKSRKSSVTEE
Sequence of UniProt O94967 (O94967 whole entry, looked up): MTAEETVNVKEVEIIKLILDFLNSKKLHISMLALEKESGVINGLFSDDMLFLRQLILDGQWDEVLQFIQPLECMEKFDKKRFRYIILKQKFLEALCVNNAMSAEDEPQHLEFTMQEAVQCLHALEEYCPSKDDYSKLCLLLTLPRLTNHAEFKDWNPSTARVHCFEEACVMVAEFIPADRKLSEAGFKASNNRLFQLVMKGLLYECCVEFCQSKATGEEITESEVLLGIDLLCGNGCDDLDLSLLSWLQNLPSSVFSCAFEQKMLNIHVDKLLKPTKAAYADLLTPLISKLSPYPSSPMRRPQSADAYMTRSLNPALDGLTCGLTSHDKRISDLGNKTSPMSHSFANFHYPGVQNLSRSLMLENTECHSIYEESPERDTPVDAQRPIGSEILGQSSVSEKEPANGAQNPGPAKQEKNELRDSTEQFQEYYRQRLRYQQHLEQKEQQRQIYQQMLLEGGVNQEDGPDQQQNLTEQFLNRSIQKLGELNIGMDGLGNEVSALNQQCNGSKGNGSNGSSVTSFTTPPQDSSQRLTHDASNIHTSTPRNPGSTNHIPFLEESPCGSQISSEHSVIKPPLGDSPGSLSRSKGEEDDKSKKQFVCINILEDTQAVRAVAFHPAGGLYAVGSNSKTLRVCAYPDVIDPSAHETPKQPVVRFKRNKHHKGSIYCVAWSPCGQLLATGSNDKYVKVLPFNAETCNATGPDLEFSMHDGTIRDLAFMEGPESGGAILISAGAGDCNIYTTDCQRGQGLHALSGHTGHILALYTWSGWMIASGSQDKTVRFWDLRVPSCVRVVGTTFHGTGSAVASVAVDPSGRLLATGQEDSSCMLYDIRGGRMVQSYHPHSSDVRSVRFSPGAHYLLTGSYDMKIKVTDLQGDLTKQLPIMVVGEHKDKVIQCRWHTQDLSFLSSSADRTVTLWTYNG
Sequence of UniProt Q6PID6 (Q6PID6 whole entry, looked up): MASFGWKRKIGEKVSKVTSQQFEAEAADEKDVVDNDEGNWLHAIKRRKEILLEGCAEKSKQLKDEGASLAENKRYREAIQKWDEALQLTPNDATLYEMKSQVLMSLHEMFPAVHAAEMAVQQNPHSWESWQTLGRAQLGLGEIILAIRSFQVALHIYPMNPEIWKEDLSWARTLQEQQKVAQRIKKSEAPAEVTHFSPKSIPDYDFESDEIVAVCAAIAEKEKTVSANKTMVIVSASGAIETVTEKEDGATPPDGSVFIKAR

Target | log2 fold change [1] | log2 fold change [2] | log2 fold change [3] | log2 fold change [4] | log2 fold change (entinostat) | log2 fold change (vorinostat) | log2 fold change (citarinostat) | log2 fold change (silmitasertib) | log2 fold change [5] | log2 fold change [6]
TRABD (UniProt Q9H4I3) | 0.008 | -0.006 | 0.1 | 0.157 | -0.022 | 0.009 | -0.014 | 0.188 | 0.055 | -0.026
USP9X (UniProt Q93008) | 0 | -0.062 | -0.174 | -0.041 | 0.037 | 0.06 | 0.032 | 0.017 | -0.015 | -0.056
TNPO3 (UniProt Q9Y5L0) | 0.026 | -0.018 | -0.221 (active) | -0.024 | 0.049 | 0.076 | 0.058 | -0.024 | -0.06 | -0.059
TMEM106B (UniProt Q9NUM4) | -0.042 | -0.038 | -0.056 | -0.016 | 0.008 | -0.023 | 0.022 | 0.034 | 0 | 0.046
TRAPPC8 (UniProt Q9Y2L5) | -0.039 | -0.082 | -0.168 | -0.028 | 0.042 | 0.053 | 0.051 | 0.07 | -0.016 | -0.205
TMEM177 (UniProt Q53S58) | -0.014 | -0.008 | -0.043 | 0.347 (active) | -0.021 | -0.048 | 0.068 | -0.019 | 0.048 | -0.042
WASHC3 (UniProt Q9Y3C0) | -0.037 | 0.1 | -0.271 (active) | -0.029 | -0.011 | -0.053 | 0.016 | 0.075 | -0.054 | -0.005
WDR62 isoform 4 (UniProt O43379) | -0.07 | -0.099 | -0.052 | -0.038 | 0 | 0.05 | 0.054 | 0.073 | 0.01 | -0.07
UBA1 (UniProt P22314) | -0.044 | -0.112 | -0.275 | -0.101 | 0.159 | 0.167 | 0.125 | 0.018 | -0.013 | -0.028
TRAPPC13 isoform 5 (UniProt A5PLN9) | -0.01 | -0.248 | -0.269 | -0.148 | 0.045 | 0.079 | 0.136 | 0.017 | -0.016 | -0.13
TUBAL3 (UniProt A6NHL2) | 0 | -0.082 | -0.006 | 0.031 | 0.061 | 0.037 | -0.06 | 0.087 | 0.059 | -0.291
VRK2 (UniProt Q86Y07) | 0.023 | 0.04 | -0.111 | -0.025 | 0.032 | 0.02 | 0.008 | 0 | 0.06 | 0.001
TOM1L1 (UniProt O75674) | -0.086 | 0.102 | 0.008 | 0.018 | -0.034 | 0.092 | -0.074 | 0.021 | 0.008 | -0.041
UFD1 isoform 1 (UniProt Q92890) | -0.001 | -0.015 | -0.03 | -0.001 | 0.01 | 0.003 | 0.061 | -0.014 | 0.014 | 0.034
USP7 (UniProt Q93009) | -0.039 | -0.062 | -0.263 | -0.07 | 0.097 | 0.182 | 0.096 | -0.028 | -0.037 | 0.046
UBE4A isoform 2 (UniProt Q14139) | -0.017 | 0.01 | -0.136 | 0.001 | 0.146 | 0.133 | 0.059 | 0.117 | 0.026 | -0.014
TNFRSF10A (UniProt O00220) | -0.097 | -0.019 | 0.06 | 0.029 | -0.202 | -0.178 | -0.011 | 0.028 | -0.069 | -0.07
TRAM1 (UniProt Q15629) | -0.104 | -0.073 | -0.162 | -0.196 | -0.075 | 0.034 | -0.083 | 0.066 | 0.025 | -0.021
UFL1 (UniProt O94874) | -0.06 | -0.013 | -0.107 | -0.066 | 0.059 | 0.074 | 0.063 | 0.029 | -0.013 | -0.048
TMEM208 (UniProt Q9BTX3) | 0.038 | -0.133 | -0.28 | -0.181 | -0.01 | 0.187 | 0.036 | 0.048 | 0.02 | -0.09
WNK1 isoform 7 (UniProt Q9H4A3) | 0.002 | 0.001 | -0.037 | -0.042 | 0.008 | -0.05 | 0.009 | -0.062 | -0.01 | -0.063
VPS52 (UniProt Q8N1B4) | 0.065 | -0.005 | -0.132 | -0.039 | 0.037 | 0.086 | 0.015 | 0.08 | 0.02 | 0.016
TTC33 (UniProt Q6PID6) | -0.1 | -0.158 | -0.197 | -0.133 | -0.123 | -0.072 | -0.038 | 0.151 | -0.08 | 0.003
UCHL5 (UniProt Q9Y5K5) | -0.003 | -0.029 | -0.124 | -0.045 | 0.048 | 0.063 | 0.08 | 0.04 | -0.084 | -0.026
WASHC2C, A0A096LPC5 | -0.084 | -0.208 | -0.06 | -0.058 | -0.015 | -0.209 | -0.113 | 0.361 | 0.001 | -0.151
TMEM184C (UniProt Q9NVA4) | -0.185 | 0.069 | -0.401 (active) | -0.07 | -0.218 | 0.08 | -0.065 | -0.004 | -0.055 | 0.022
TMEM164 (UniProt Q5U3C3) | 0.129 | -0.138 | -0.006 | -0.248 | -0.112 | 0.139 | 0.087 | 0.01 | -0.004 | -0.268
UTP3 (UniProt Q9NQZ2) | 0.093 | 0.074 | 0.286 | 0.087 | -0.019 | -0.06 | -0.107 | 0.095 | 0.103 | -0.41
WDR47 (UniProt O94967) | 0.072 | -0.023 | -0.224 (active) | -0.065 | 0.002 | -0.014 | 0.014 | 0.089 | 0.004 | 0.282
